Screening results: PubChem BioAssay, Sanford-Burnham Center for Chemical Genomics
Most compounds without a hit are left out; they make up all but 2.6% or so of the library.
PABP polyA inh – PABP-poly(A) binding inhibition; P11940; PABP-poly(A) RNA binding, fluorescence polarization; inhibition, % at 35 µM; actives 1% (n = 290,000); AID 2014;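 also: calls also rest on retests at 20 µM and on dose response follow-up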
eIF4H inh – inhibitors of RNA binding by human eIF4H | AID 2012 | actives 0.94% (n = 290,000) | Q15056 | inhibition, % at 35 µM | eIF4H fluorescence polarization binding assay;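 also: calls also rest on retests at 20 µM and on dose response follow-up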
PHOSPHO1 inh – blocks human PHOSPHO1 phosphatase activity; AID 1565; recombinant PHOSPHO1, absorbance phosphatase assay; Q8TCT1; inhibition, % at 13.3 µM; actives 1.1% (n = 290,000); in the data active = inhibition above about 60%
Target sequence (Q8TCT1 whole entry, looked up): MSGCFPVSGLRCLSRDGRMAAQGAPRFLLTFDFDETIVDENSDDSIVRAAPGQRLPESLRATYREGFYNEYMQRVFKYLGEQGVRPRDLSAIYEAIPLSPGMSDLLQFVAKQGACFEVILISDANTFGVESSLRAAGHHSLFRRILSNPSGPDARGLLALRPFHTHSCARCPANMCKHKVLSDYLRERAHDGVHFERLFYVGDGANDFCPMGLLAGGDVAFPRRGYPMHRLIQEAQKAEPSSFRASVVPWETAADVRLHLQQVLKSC
CRFBP-R2 block – CRF-BP/CRF-R2 complex antagonism; AID 588475; inhibition, % at 11.8 µM; actives 0.59% (n = 350,000); HEK293 CRF-R2/CRF-BP, CRF-induced calcium fluorescence;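 active = inhibition of the ligand-induced calcium signal above about 50% at the single tested concentration, limit read from the data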
MLLE-PAM2 inh – blocks PAM2 peptide binding to the PABP1 MLLE domain; actives 0.36% (n = 360,000); inhibition, % at 20 µM; GST-MLLE / FITC-PAM2 fluorescence polarization; in the data active = inhibition above about 35%, passing the limit was not always enough;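 also: plate controls were DMSO wells with GST-MLLE for no effect and wells lacking GST-MLLE protein for full effect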
* hit, by the source's call; ? = inconclusive; . = no result given; + = active, no number; ! = repeats disagree. Unless noted, no rule for the calls is given here.

SMILES	PABP polyA inh	eIF4H inh	PHOSPHO1 inh	CRFBP-R2 block	MLLE-PAM2 inh
CCC(=O)NC(NC(=S)Nc1cccc2cccnc12)C(Cl)(Cl)Cl (stereo not drawn)	-6.2	12.2	-4.0	-8.8	34.2
OCCc1ccc(NCCc2cccs2)cc1	.	.	.	.	10.7
Cc1nc(-c2ccc(F)cc2)c(CC(=O)Nc2ccc(C)c(S(=O)(=O)N3CCOCC3)c2)s1	2.5	-8.6	47.6	-12.4	-11.1
COc1ccc(CCN2C(=S)NC3CC2(C)Oc2ccc([N+](=O)[O-])cc23)cc1OC (stereo not drawn)	-3.8	-9.3	-4.4	-17.1	36.4
Cc1cccc(NC(=O)CSCC(=O)Nc2cc(S(=O)(=O)N3CCOCC3)ccc2OC(C)C)c1	.	.	.	-0.8	9.9
COc1ccc(/C=C/C(=O)NC(=S)Nc2ccc(S(=O)(=O)Nc3cc(OC)ncn3)cc2)cc1	-6.1	-6.0	13.9	57.6*	23.2
O=C(N/N=C/C=C/c1ccco1)c1ccccc1Cl	+	77.7*	4.4	-4.0	0.2
Cc1ccc(NC(=O)CSc2ccc(-c3ccco3)nn2)cc1	-3.9	25.2	11.2	1.6	26.2
Oc1ccc(C=Nc2cccc3ncccc23)c(O)c1	33.1*	58.3	-3.2	7.3	23.3
Cc1ccn(CCC(=O)N2CCCC(N3CCN(c4ccccc4C)CC3)C2)n1 (stereo not drawn)	.	.	.	-3.2	-7.9
CC(Sc1nnc(Cc2cccs2)n1C1CC1)C(=O)NC1CCS(=O)(=O)C1 (stereo not drawn)	.	.	.	63.1*	9.0
COc1cc(Cn2c3ccc(NC(=O)CC(C)C(F)(F)F)cc3c(=O)n2C)ccc1F (stereo not drawn)	.	.	.	.	-36.0
O=C(/C=C/c1ccc([N+](=O)[O-])cc1)/C=C/c1ccco1	49.9*	60.8*	16.0	.	-21.3
COc1ccc(-n2sc3ccc(F)cc3c2=O)cc1	.	.	.	-3.4	40.7*
CCc1ccc(Nc2nnc(SC(C)C(=O)NC3CC3)s2)cc1 (stereo not drawn)	.	.	.	78.6*	-99.1
Nc1ncnc2c1ncn2[C@@H]1O[C@H](C(=O)NCCCN2CCCC2=O)[C@@H](O)[C@H]1O	.	.	.	.	8.3
CCCc1cc(=O)oc2cc(OC3CCCCC3=O)ccc12 (stereo not drawn)	90.3*	88.6*	31.6	-12.1	-2.1
Cc1ccc(CNc2ncnc3c2cnn3C2CCCCO2)cc1 (stereo not drawn)	.	.	.	-2.0	-3.3
O=C(O)CSC1CC(=O)N(c2cccc(Cl)c2)C1=O (stereo not drawn)	-1.5	-9.6	8.9	15.4	33.6
Nc1ccccc1Sc1ccc(C(=O)c2ccccc2C(=O)O)cc1[N+](=O)[O-]	34.2	19.2	-19.0	-7.0	33.2
O=C(NC1CCCCCC1)C(=S)N1CCOCC1	-12.0	6.2	-51.7	-17.0	44.5*
COc1ccc(NC(=O)/C(C#N)=C\c2ccc(OCc3ccc(C(=O)O)cc3)c(OC)c2)cc1	-7.3	21.9	70.5*	-6.7	0.7
Cc1ccc(C(NC(=O)C2CCN(CCOc3ccccc3)CC2)c2ccccn2)cc1 (stereo not drawn)	.	.	.	.	5.2
N#Cc1c(NC(=O)c2ccco2)sc2c1CCC2	49.0*	73.9*	19.8	-3.3	17.1
CCCC#Cc1ccc2c(c1)O[C@@H](CN(C)Cc1ccc3c(c1)OCO3)[C@H](C)CN([C@@H](C)CO)S2(=O)=O	.	.	.	17.9	-55.5
SMILES	PABP polyA inh	eIF4H inh	PHOSPHO1 inh	CRFBP-R2 block	MLLE-PAM2 inh
CCOC(=O)c1sc2nc3c(SCC(=O)O)cc(C(=O)c4cc(F)ccc4O)cn3c(=O)c2c1C	4.0	11.7	-4.6	0.5	-18.9
O=C(NC1CCCCCCC1)NC1CCCCC1	6.7	3.0	48.9	-0.2	-0.3
O=C(NCCOc1ccccc1)C1CCC(=O)N(C2CCCCCC2)C1 (stereo not drawn)	-2.6	-7.2	31.3	0.8	-1.6
C/C(=N\NC(=O)c1ccc(Cl)cc1)c1ccccn1	-8.4	25.2	24.1	1.5	4.1
COc1ccc(-c2nnc(-c3ccc(N(C)C)cc3)o2)cc1	-6.8	-2.9	-5.8	42.9	-6.1
CCOC(=O)[C@@H]1[C@H]2COc3cc(OC)ccc3[C@H]2N2C(=O)N(c3cccc(F)c3)C(=O)[C@]12C	.	.	.	11.3	5.1
C=CCOC(=O)C1=C[C@H](C(C)(C)C)[C@@H](CCCO)[C@H](OCC)O1	.	.	.	5.4	13.4
CCC(CC)COC(=O)C(C#N)c1nc2ccccc2nc1N1CCN(CC)CC1 (stereo not drawn)	52.7*	80.9*	25.8	-44.1	-6.8
Cc1ccccc1C1N=C2Oc3ccccc3C=C2C(=O)N1 (stereo not drawn)	.	.	.	.	21.9
O=C(/C=C/c1ccc(O)c(O)c1)O[C@H](Cc1ccc(O)c(O)c1)C(=O)O	81.8*	98.2*	8.9	.	.
COCc1cc(C)nc(OC)c1C(N)=O	1.2	-4.4	-23.0	-17.7	3.4
CCC(C(=O)NC1CCCCCC1)n1nc(C)c2c(C)n(-c3ccccc3)nc2c1=O (stereo not drawn)	-2.8	-8.1	64.7*	10.7	9.7
O=C(N/N=C/C=C/c1ccco1)c1ccncc1	9.1	14.6	-7.6	-7.8	-14.2
COc1ccccc1Nc1nnc(SCC(=O)N2CCCC2=O)s1	-2.8	-5.4	61.3*	2.8	-20.1
O=C(N/N=C/C=C/c1ccco1)/C(=C/c1ccccc1)NC(=O)c1ccccc1	+	51.0*	1.1	3.3	3.6
Cc1cc(C)cc(NC(=O)C2CCCN(c3nc(C)cc(C)n3)C2)c1 (stereo not drawn)	3.9	-1.2	-1.3	15.2	3.8
CC(C)(C)Cc1c(-c2cccc(Cl)c2)nc2ccc(Br)cn12	.	.	.	.	-34.1
C=C(C)CCOC(=O)C(CC(=O)O)NCc1ccco1 (stereo not drawn)	24.4*	?	14.6	-9.7	-10.0
CCN(Cc1ccccc1)C(c1ccc(C(F)(F)F)cc1)c1nnnn1C(C)(C)C (stereo not drawn)	.	.	.	3.7	7.2
O=C(/C=C/c1ccccc1)c1cc(Br)ccc(=O)c1O	44.3*	82.6*	38.3	-17.8	-69.9
C=C1C(=O)C23C(O)C1CCC2C12CCCC(C)(COC(C)=O)C1C(O)C3(O)OC2 (stereo not drawn)	.	.	.	42.9	16.8
COc1cc(/C=C2/SC(=O)NC2=O)ccc1OC(=O)c1ccco1	-2.5	-3.8	42.7	15.1	-19.7
CN1OC[C@@H]2CN3C(=O)N(c4ccccc4)c4ccccc4[C@@H]3C[C@@H]21	.	.	.	.	-4.9
CCN(CC)C(=O)[C@H]1CC(CC(=O)NC/C=C(\C)CCC=C(C)C)C(=O)N2CCc3c([nH]c4ccc(OC)cc34)[C@]12C (stereo partly drawn)	.	.	.	78.1*	1.1
COc1ccccc1C(N)=S	8.9	-0.1	4.9	13.4	40.0*
FC(F)(F)c1cccc(-c2nc3nc(Cl)c(Cl)nc3[nH]2)c1	31.6*	?	5.0	38.0	-29.2
O=C(CSc1ccc(-c2ccccn2)nn1)Nc1cccc(F)c1	-7.4	-4.4	61.0*	3.6	11.6
CC1CCCN(CC(=O)N2c3ccccc3Sc3ccccc32)C1 (stereo not drawn)	53.8	3.1*	31.7	-29.8	-0.3
